Screening results: PubChem, National Center for Advancing Translational Sciences (NCATS)
TDP1 cell noCPT – qHTS for Inhibitors of human tyrosyl-DNA phosphodiesterase 1 (TDP1): qHTS in cells in absence of CPT. Potency, µM (highest dose often 46.2 µM), usual class: inhibitors. hit rate 15% among 420,000. AID 686978, 2013. DT40 Tdp1-/- hTDP1 cells, no CPT, ATP luminescence, 48 h; further: nearly all actives have a fitted effect of over 55% in size
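DT40 Tdp1-/-;hTDP1 cells, no CPT (DMSO vehicle only), 400 cells/well; compounds pin-transferred; ≥48 hr, 37 °C; CellTiter-Glo 30 min RT dark, luminescence read.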
ClpP mod – qHTS Assay for Activators of ClpP | hit rate 1.9% among 340,000 | Potency, µM (doses to about 57.5 µM) | ATP-dependent Clp protease proteolytic subunit (Bacillus subtilis (strain 168)), P80244 | purified B. subtilis ClpP, FRET peptide cleavage, 20 min; active means well fitted falling curve with a large enough effect; inconclusive means small, poorly fitted or top-dose-only effect; inactive means no such curve, though single readings can be large or run the other way; further: the source files actives as falling curves though it sought activators and does not explain the sign; nearly all actives have a fitted effect of over 65% in size
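Buffer: 100 mM Tris/HCl pH8, 100 mM KCl, 0.05% low protease BSA, 2.5% glycerol, 0.01% Tween-20. ClpP 10 microg/mL final; 20 min RT; delta FRET normalized to ADEP and DMSO controls.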
TDP1 cell CPT – qHTS for Inhibitors of human tyrosyl-DNA phosphodiesterase 1 (TDP1): qHTS in cells in presence of CPT | AID 686979, 2013 | chicken DT40 Tdp1-/-;hTDP1 cells + 20 nM CPT, ATP luminescence, 48 h | hit rate 12% among 420,000 | Potency, µM (top dose mostly 46.2 µM), usual class: inhibitors; further: nearly all actives have a fitted effect of over 55% in size
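Chicken DT40 Tdp1-/- cells stably complemented with human TDP1 were seeded at 400 cells/well in medium containing 20 nM camptothecin, exposed to pin-transferred compounds, and grown at 37 °C for at least 48 hr. Viability was read as ATP luminescence.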
TDP1 inh – qHTS Assay for Inhibitors of Tyrosyl-DNA Phosphodiesterase (TDP1); hit rate 0.28% among 350,000; recombinant TDP1, AlphaScreen DNA substrate cleavage; AID 485290, 2010; Potency, µM (top dose mostly 130 µM), hits mostly inhibitors; further: nearly all actives have a fitted effect of over 40% in size
Target sequence (Q9NUW8 whole entry, looked up): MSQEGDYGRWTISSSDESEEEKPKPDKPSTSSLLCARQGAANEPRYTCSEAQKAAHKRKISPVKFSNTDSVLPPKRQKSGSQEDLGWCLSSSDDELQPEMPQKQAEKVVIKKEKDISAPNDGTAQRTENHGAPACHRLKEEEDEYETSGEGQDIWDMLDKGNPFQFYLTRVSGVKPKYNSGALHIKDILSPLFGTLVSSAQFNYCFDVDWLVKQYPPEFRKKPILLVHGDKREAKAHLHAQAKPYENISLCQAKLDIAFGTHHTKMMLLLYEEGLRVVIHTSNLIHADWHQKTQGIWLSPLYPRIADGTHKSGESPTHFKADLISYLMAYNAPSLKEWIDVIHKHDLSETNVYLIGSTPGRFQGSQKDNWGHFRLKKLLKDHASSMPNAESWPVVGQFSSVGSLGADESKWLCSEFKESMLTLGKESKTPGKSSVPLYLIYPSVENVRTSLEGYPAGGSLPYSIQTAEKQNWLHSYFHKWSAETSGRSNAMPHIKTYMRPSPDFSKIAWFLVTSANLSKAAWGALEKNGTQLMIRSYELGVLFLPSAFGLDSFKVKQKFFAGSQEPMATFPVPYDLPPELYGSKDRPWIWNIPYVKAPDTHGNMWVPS
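Compounds were preincubated with Tdp1 (1 nM final) for 15 min at room temperature before substrate (15 nM final) started a 5 min reaction; beads (10 ug/ml final) were then added for 10 min before AlphaScreen detection.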
Numbers stand for hits; 0 = inactive; ? = inconclusive; - = not tested or not shown; [ ] = another dose, or the depositor's remark. Compounds with a hit are over-represented: about 17% of the library has one in this group of screens. Unless noted, the call rests on the fitted dose curve; in most records, active means well fitted curve in the direction sought with a large enough effect; inconclusive means small, poorly fitted or top-dose-only effect, or another doubt; inactive means no such curve, though single readings can be large; an effect the other way counts as inactive or inconclusive.

SMILES | TDP1 cell noCPT | ClpP mod | TDP1 cell CPT | TDP1 inh
Cn1nnnc1SCCCNCc1cc(Br)ccc1OCc1ccccc1 | 10µM | 0 | 23µM | 0
CN1CCN(S(=O)(=O)c2cccc(C(=O)Nc3nc(-c4ccccc4)cs3)c2)CC1 | ? | 0 | ? | 0
CC(=O)C(Sc1nccc(-c2cccs2)n1)C(C)=O | 18µM | - | ? | 0
O=C(Nc1cccc(S(=O)(=O)c2cccc(NC(=O)c3ccco3)c2)c1)c1ccco1 | 13µM | - | ? | -
CCc1cccc(C)c1NC(=O)CSc1nc(C)cc(C)c1C(=O)Nc1ccccc1 | ? | 0 | ? | 0
Cc1cc(N/N=C/c2c(O)ccc3ccccc23)nc(-c2ccccc2O)n1 | 2.59µM | 0 | 8.2µM | 0
CCOC(=O)/C=C/C(=O)Nc1ccc(S(=O)(=O)N(C)c2ccccc2)cc1 | ? | - | 1.84µM | 0
CCOc1ccccc1CNC(=O)c1ccc(-c2nc(CSc3ccc(C)cc3)c(C)o2)cc1 | 13µM | ? | 9.2µM | 0
CC(C)[C@@H]1O[C@H](CCc2ccccc2)CC2=C1C(=O)OC(C)(C)O2 | 14.6µM | 0 | 14.6µM | -
Cc1cccc(-n2nc3c(c2NC(=O)c2ccc(Br)o2)CSC3)c1 | ? | 0 | 0 | 0
COc1ccc(Cl)cc1NC(=O)Cn1ncc2c3ccccc3n(Cc3ccccc3)c2c1=O | 15µM | 0 | ? | 0
CCc1nc(N2CCN(C(=O)c3ccco3)CC2)c2oc3ccccc3c2n1 | 21µM | 0 | 21µM | 0
Cc1cc(C)c(S(=O)(=O)NCC(c2ccc(N(C)C)cc2)N2CCc3ccccc32)c(C)c1 (stereo not drawn) | ? | ? | 18µM | 0
c1ccc([C@H]2CNCCN2CCc2cccc3ccccc23)cc1 | 20.6µM | 0 | ? | 0
Cc1cccc(NC(=O)c2sc3nc(N4CCOCC4)c4c(c3c2N)CC(C)(C)OC4)c1 | 7.31µM | ? | ? | 0
COc1ccc(CNC(=O)COC(=O)CN2C(=O)C3CCCCC3C2=O)cc1 (stereo not drawn) | 0 | 0 | 0 | -
CCO[C@H]1OC(C(=O)N2CCOCC2)=C[C@@H](C)[C@@H]1CCCO | 0 | 0 | 0 | 0
COc1ccc(N2CCN(S(=O)(=O)CCNC(=O)c3ccc(C(F)(F)F)cc3)CC2)cc1 | 0 | 0 | 0 | 0
COc1ccc(C(=O)Cn2c(Br)nc3c2c(=O)n(C)c(=O)n3C)cc1OC | ? | 0 | ? | 0
CC(=NCCc1c(C)[nH]c2ccc(OCc3ccccc3)cc12)C1=C(O)CC(c2ccccc2)CC1=O (stereo not drawn) | ? | - | ? | 0
COc1ccc(N(CC(=O)NCc2ccccc2Cl)S(=O)(=O)c2c(C)[nH]c(=O)[nH]c2=O)cc1 | 0 | 0 | 0 | 0
Cc1cccc(NC(=O)Cn2nnc(C(=O)Nc3ccccc3Br)c2N)c1C | 0 | 0 | 0 | 0
COC(=O)C1=C(C)NC(=S)N(C(C)=O)C1c1ccc(OC)c(OC)c1 (stereo not drawn) | 0 | - | 0 | 0
N#Cc1cccc(-c2nccc(NCc3ccccc3)n2)c1 | 0 | - | ? | -
COc1cccc(N2CCN(C(=O)C3CCN(S(=O)(=O)c4ccc5c(c4)CC(C)N5C(C)=O)CC3)CC2)c1 (stereo not drawn) | ? | 0 | ? | 0
SMILES | TDP1 cell noCPT | ClpP mod | TDP1 cell CPT | TDP1 inh
CCC/C=C(\CCC)C(NS(=O)(=O)c1ccc(Cl)cc1)c1ccc(C(=O)OC)cc1 (stereo not drawn) | - | - | - | 0
Cc1ccc(S(=O)(=O)N2CCCc3ccccc32)cc1C | 9.2µM | 0 | 11.6µM | -
COc1ccc2oc(=N)c(C(=O)Nc3cccc(C)c3C)cc2c1 | 0 | 0 | 0 | -
CCC1CCc2c(sc3ncnc(N4CCOCC4)c23)C1 (stereo not drawn) | 18.4µM | 0 | ? | 0
O=c1c2c3c(sc2n(Cc2ccc(F)cc2Cl)c(=O)n1-c1ccc(Cl)cc1)CCC3 | 0 | 0 | 0 | 0
COc1cc2c(cc1OC)CN(CC(=O)Nc1ccccc1C(=O)NCc1ccccc1)CC2 | 15µM | - | 29µM | 0[0.0935 µM]
O=C(C[n+]1cccc(/C=N/O)c1)NC(=O)Nc1ccccc1 | 0 | 0 | 0 | -
O=Nc1c(O)n(Cc2ccc(Cl)cc2)c2ccccc12 | 0 | 0 | 0 | 0
COc1cc(NC(C)=O)c2ncccc2c1[N+](=O)[O-] | 0 | 22µM | 0 | 0
O=C(CN1CCCCCC1)Nc1ccc(F)c(F)c1 | 0 | 0 | 0 | -
CN(Cc1cccs1)c1ncnc2sccc12 | 16.4µM | 0 | ? | 0
Cc1ccc(C(=O)Nc2sc3c(c2C(=O)O)CCCC3)o1 | ? | 0 | ? | 0
COc1ccc(S(=O)(=O)N2CCCCC2)cc1NC(=O)C1COc2ccccc2O1 (stereo not drawn) | 23µM | 0 | 23µM | 0
CCn1cc2nc(SCC(=O)Nc3ccccc3C(F)(F)F)n(Cc3ccc(C)cc3)c(=O)c2n1 | 18µM | 0 | 16µM | ?
COc1ccc(CNC(=O)COC(=O)CO/N=C(\C)c2ccc3c(c2)OCO3)cc1 | 0 | 0 | 0 | -
CC(=O)n1cc(N(C(=O)CCl)c2ccc([N+](=O)[O-])cc2)c2ccccc21 | 2.6µM | - | 2.3µM | 0
Cc1cc(C(=O)CN2CCC(C)CC2)c(C)n1-c1ccccc1F | 16µM | 0 | ? | 0
O=C(/C=C\c1ccc2c(c1)OCO2)NC1CC(=O)N(c2ccc(F)cc2)C1 (stereo not drawn) | 0 | ? | 0 | 0
